Reference: publication PMC4336329 (PLoS ONE, 2015)
In all, about 310,000 compounds went through this assay and about 14,000 (4.5%) showed an effect of 50% or more. The effect is printed as a negative number. Shown is part of a subset that was picked to be rich in strong results.

Target: human ether-à-go-go-related gene (hERG) potassium channel (human, UniProt Q12809)
Test: primary screen, population patch clamp on CHO cells stably expressing hERG; higher = less effect of the substance
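Also: peak tail current of the secondary pulse compared with the same well before compound.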

human ether-à-go-go-related gene (hERG) potassium channel, sequence (Q12809 whole entry, looked up): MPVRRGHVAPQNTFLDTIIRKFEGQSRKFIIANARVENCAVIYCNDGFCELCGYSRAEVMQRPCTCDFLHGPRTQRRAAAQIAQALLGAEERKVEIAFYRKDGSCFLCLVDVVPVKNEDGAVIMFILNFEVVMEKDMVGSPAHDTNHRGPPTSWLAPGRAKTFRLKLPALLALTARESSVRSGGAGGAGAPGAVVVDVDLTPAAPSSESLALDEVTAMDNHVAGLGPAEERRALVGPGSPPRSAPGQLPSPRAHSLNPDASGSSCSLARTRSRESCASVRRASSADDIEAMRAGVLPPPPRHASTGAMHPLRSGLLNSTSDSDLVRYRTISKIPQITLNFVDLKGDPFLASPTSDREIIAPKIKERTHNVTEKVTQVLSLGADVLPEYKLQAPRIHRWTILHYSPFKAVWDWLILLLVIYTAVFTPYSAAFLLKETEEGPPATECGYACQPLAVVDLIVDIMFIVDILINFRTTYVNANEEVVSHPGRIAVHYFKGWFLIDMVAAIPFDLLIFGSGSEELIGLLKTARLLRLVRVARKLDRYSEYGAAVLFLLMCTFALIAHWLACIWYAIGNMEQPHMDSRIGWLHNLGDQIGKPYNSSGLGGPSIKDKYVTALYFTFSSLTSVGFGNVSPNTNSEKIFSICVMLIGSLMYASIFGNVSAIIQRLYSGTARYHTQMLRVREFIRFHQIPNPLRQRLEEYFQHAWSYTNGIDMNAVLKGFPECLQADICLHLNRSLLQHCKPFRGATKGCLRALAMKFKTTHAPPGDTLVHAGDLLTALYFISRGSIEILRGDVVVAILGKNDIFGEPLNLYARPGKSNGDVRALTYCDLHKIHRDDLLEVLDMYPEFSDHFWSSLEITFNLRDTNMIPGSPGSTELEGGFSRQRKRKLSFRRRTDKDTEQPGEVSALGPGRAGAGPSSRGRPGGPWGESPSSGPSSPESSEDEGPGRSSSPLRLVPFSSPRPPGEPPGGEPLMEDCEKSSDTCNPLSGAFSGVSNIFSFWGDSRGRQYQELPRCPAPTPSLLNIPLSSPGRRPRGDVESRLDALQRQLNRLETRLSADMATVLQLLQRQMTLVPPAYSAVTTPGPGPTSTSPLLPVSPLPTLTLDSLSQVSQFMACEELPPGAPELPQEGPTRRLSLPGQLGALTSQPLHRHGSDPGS

| SMILES | hERG current change (%, negative = inhibition) at 10uM |
| --- | --- |
| CCCC[N+]12CCC(CC1)C(Cc1ccccc1)C2.[Br-] (stereo not shown) | 21.9% |
| COc1ccc(NC(C)=O)cc1NC(=O)CN1CCN(CC(=O)Nc2ccc(Cl)cc2)CC1 | -69.8% |
| Cc1nn(-c2ccccc2)c(N)c1Sc1ccc([N+](=O)[O-])cc1 | -75.2% |
| CCOc1cccc2sc(N(CCCN(C)C)C(=O)c3ccc(S(=O)(=O)N4CCCCCC4)cc3)nc12.Cl | 7.67% |
| CSc1ccccc1NC(=O)CN1CCN(Cc2ccccc2)CC1 | -66.3% |
| COc1ccc(OC)c(S(=O)(=O)N2CCN(CC(O)COc3ccccc3)CC2)c1 (stereo not shown) | -34.7% |
| O=C(Cn1nc(-c2ccccc2)ccc1=O)Nc1cccc(NC(=O)c2ccccn2)c1 | -0.657% |
| COc1ccc(CNC(=O)C2(CC3CC(c4ccccc4)=NO3)CCN(C(=O)Cc3ccc(F)cc3)CC2)cc1 (stereo not shown) | 18.1% |
| CCOC(=O)Cc1cc(OC)c(OC)cc1Cc1cc(OC)c(OC)cc1CC(=O)OCC | 9.74% |
| CCOC(=O)Cc1csc(NC(=O)CN(C)S(=O)(=O)c2ccc3c(c2)CCC(=O)N3)n1 | -15.9% |
| CS(=O)(=O)Nc1ccc(C(=O)CC(=O)Nc2ccc([N+](=O)[O-])cc2)cc1 | -60.7% |
| Cc1ccc(CC(=O)N2CCN(c3cccc(C(F)(F)F)c3)CC2)cc1 | -9.64% |
| Cc1ccc(CNC(=O)c2ccc3c(=O)n(CC4CCCO4)c(=S)[nH]c3c2)cc1 (stereo not shown) | -9.6% |
| O=[N+]([O-])c1ccc(C(=S)N2CCC(Cc3ccccc3)CC2)cc1 | -32.4% |
| Cc1ccc(C(=O)Nc2ccc(NC(=O)c3ccco3)c(C)c2)cc1 | 14.7% |
| O=Cc1cn(CCOc2ccccc2)c2ccccc12 | 4.98% |
| O=C(CCN1C(=O)c2ccccc2C1=O)NNC(=O)c1ccc(Cl)cc1Cl | 6.82% |
| CCCCn1c(N)c(N(CCC(C)C)C(=O)C(C)N2C(=O)c3ccccc3C2=O)c(=O)[nH]c1=O (stereo not shown) | 8.31% |
| CCOC(=O)C1CCN(CC(O)COc2ccc(C(C)(C)C)cc2)CC1.Cl (stereo not shown) | -70.4% |
| O=C(Nc1ccc(S(=O)(=O)Nc2ncccn2)cc1)c1cncc(Br)c1 | 10.6% |
| Cc1ccc2c(c1)COc1c3ccc(C(=O)NCC4CC4)cc3nn1-2 | -6.56% |
| CC1(C)CC(O)CC(C)(C)N1CC(O)COCCOc1ccc(Br)cc1 (stereo not shown) | -42.4% |
| O=C(O)C(=O)O.O=S(=O)(c1ccc(Cl)cc1)N(CCCN1CCOCC1)Cc1cccs1 | -63.7% |
| CCCC(C)NC(=O)COC(=O)c1ccc(Cl)c(S(N)(=O)=O)c1 (stereo not shown) | 8.02% |

| SMILES | hERG current change (%, negative = inhibition) at 10uM |
| --- | --- |
| Cc1ccc2nc(Nc3ccccc3O)nc(-c3ccccc3)c2c1 | 14.3% |
| CC(C)CN1CCC(=O)N([C@H](COc2ccccc2)c2ccccc2)CC1 | -75.3% |
| O=C(CSc1nc2cc(Cl)ccc2s1)Nc1cccc(S(=O)(=O)N2CCOCC2)c1 | -10.7% |
| CCN1CCN(CCCNC(=O)c2ccccc2NC(=O)C2=C(C)OCCS2)CC1 | 1.11% |
| COc1ccc(-c2c/c(=N\c3nc(-c4ccccc4)c(C)s3)c3ccccc3o2)cc1O | 4.17% |
| CN(CC(=O)Nc1ccccc1C(F)(F)F)C(=O)CC1OC(=O)c2ccccc21 (stereo not shown) | 9.27% |
| Cc1ccc(N2C(=O)CC(=O)NC2=O)c(C)c1 | 17.2% |
| O=C(NCCN1CCOCC1)c1cccc(S(=O)(=O)N(Cc2ccccc2)c2ccccc2)c1 | -19.3% |
| COc1cc(CC(=O)OCC(=O)NC2CC2)cc(OC)c1OC | 10.4% |
| COc1ccc(OCc2nc(N)nc(Nc3ccccc3)n2)cc1 | -4.98% |
| O=C(NCC1CCCO1)c1ccc(CSCc2cccc(F)c2)o1 (stereo not shown) | -7.59% |
| CCOc1cc(N2CCOCC2)c(OCC)cc1NC(=O)C1=NN(c2cccc(C)c2)C(=O)CC1 | -3.8% |
| COc1cccc(NC(=O)CCNS(=O)(=O)c2ccc(Br)s2)c1 | -32.6% |
| COc1ccc(C(CCNC(C)c2ccccc2)C(C)C)cc1 (stereo not shown) | -4.48% |
| COc1ccc(N(CC(=O)Nc2cc(Cl)ccc2C)S(=O)(=O)c2c(C)noc2C)cc1 | 16.7% |
| COc1ccccc1C(=O)Nc1cccc(NC(=O)c2ccccc2OC)n1 | 8.14% |
| O=C(NNC(=S)NC(=O)c1ccccc1[N+](=O)[O-])c1ccccc1Cl | 6.38% |
| Brc1ccc(CNCc2cccs2)cc1 | -55.1% |
| CC(=O)Nc1ccc(NC(=O)c2c(-c3ccccc3)noc2C)cn1 | 15.9% |
| Cc1nn(-c2cccc([N+](=O)[O-])c2)c(N)c1-c1ccccc1 | -68.7% |
| CNC(=S)N(Cc1ccc(OC)cc1)Cc1cc2cc(C)ccc2[nH]c1=O | 18% |
| Cn1c(=NC(=O)COc2ccccc2)sc2ccccc21 | -8.07% |
| CCN(CC)S(=O)(=O)c1ccc(NC(=O)Cc2cccs2)cc1 | 5.81% |
| CN(C)S(=O)(=O)c1ccc(C(=O)Nc2cc(S(=O)(=O)Nc3ccccc3Cl)ccc2N2CCCCC2)cc1 | 25.5% |

| SMILES | hERG current change (%, negative = inhibition) at 10uM |
| --- | --- |
| COc1cccc(/C=N/NC(=O)c2cc(-c3cccn3C)n[nH]2)c1 | -61.1% |
| CN(Cc1ccccc1Cl)C(=O)c1cc2ccccc2o1 | -2.37% |
| CC(C)CC1c2[nH]c3ccccc3c2CCN1CCCn1cccn1 (stereo not shown) | -63.1% |
| CCOC(=O)N1CCC(NC(=O)c2cc3cc4cc(OC)ccc4nc3o2)CC1 | -16.2% |
| CC(C)n1nc(C(=O)N2CCN(S(=O)(=O)c3cccs3)CC2)c2ccccc2c1=O | -28.7% |
| CN(C)CCNc1cnn(-c2ccccc2)c(=O)c1Cl | 14.2% |
| COc1ccc(CNS(=O)(=O)c2c(C)[nH]c(C)c2C(=O)N2CCCC2)cc1 | 17.6% |
| COc1ccc(C(=O)N2CCOCC2)cc1S(=O)(=O)N1CCCc2ccccc21 | -31.4% |
| CCCCOC(=O)CN1C(=O)c2ccc(C(=O)OCCCC)cc2C1=O | 4.54% |
| O=C(Cc1ccc(NC2=NC3CS(=O)(=O)CC3S2)cc1)NCCc1ccccc1 (stereo not shown) | 6.22% |
| Cc1nc2sccn2c(=O)c1S(=O)(=O)NCc1ccccc1 | -2.53% |
| COc1ccc(C(CNC(=O)COc2ccc(F)cc2Br)N2CCCC2)cc1 (stereo not shown) | -64.5% |
| Cc1c(C(=O)N2CCC(Cc3ccccc3)CC2)cccc1[N+](=O)[O-] | -34.3% |
| O=C(CCNC(=O)c1ccco1)Nc1ccc(Cl)c(C(F)(F)F)c1 | -16.3% |
| Cc1cccc(C)c1NC(=S)N(CCc1ccncc1)C(C)C | -1.45% |
| CCOC(=O)Nc1ccc2nc(N3CCCCCC3)sc2c1 | -50.6% |
| Cc1ccc(C(=O)N2CCC(C)CC2)cc1C | 8.09% |
| COc1ccccc1NS(=O)(=O)c1cccc(C(=O)NCc2ccccn2)c1 | 13.2% |
| Cc1cc(NCCCN2CCOCC2)n2nc(C)c(-c3ccc(F)cc3)c2n1 | -31.1% |
| COc1c(C)cc(C(=O)C2CCCN(Cc3cccc4nccnc34)C2)cc1C (stereo not shown) | -64.5% |
| Br.CCCCn1c(=N)n(CC(=O)O)c2ccccc21 | 22.4% |
| O=C(Cc1ccccn1)c1ccccc1 | 30.3% |
| O=S(=O)(c1ccc(Oc2ccc(Cl)cc2)c(S(=O)(=O)N2CCCCC2)c1)N1CCCCC1 | -10.1% |
| c1csc(-c2nc(N3CCOCC3)c3ccccc3n2)c1 | -10.1% |

| SMILES | hERG current change (%, negative = inhibition) at 10uM |
| --- | --- |
| CC1CCCCC12NC(=O)N(CC(=O)NCCc1ccc(F)cc1)C2=O (stereo not shown) | -19.7% |
| COc1ccc(Cc2nnc(Nc3ccccc3)s2)cc1Br | 13.9% |
| Cc1ccccc1N1CCN(C(=O)C2CCC(=O)N(C3CCCC3)C2)CC1 (stereo not shown) | -22.5% |
| Cc1ccc(CN2CCN(CC(C)C)C(CCO)C2)s1 (stereo not shown) | -21.5% |
| Cc1cccc(N(CC(O)CON=C2c3ccccc3-c3ccccc32)S(C)(=O)=O)c1 (stereo not shown) | 15.1% |
| Cl.OC(c1ccccc1)(c1ccccc1)C1CN2CCC1CC2 (stereo not shown) | -45.2% |
| COc1ccc(NC(=S)NCCC(c2ccccc2)c2ccccc2)c(OC)c1 | 2.53% |
| CCN(CC(=O)Nc1c(F)cccc1F)C(=O)CCN1C(=O)c2cccc([N+](=O)[O-])c2C1=O | 16.2% |
| CC(=O)N1c2ccc(S(=O)(=O)NCCC(=O)Nc3ccc(OC(F)(F)F)cc3)cc2CC1C (stereo not shown) | -13.6% |
| CN1CCN(CC(=O)Nc2nc(-c3ccccc3)cs2)CC1 | -40.4% |
| O=C(NCCc1ccccc1)C1CCC(=O)N1CCc1ccccc1 (stereo not shown) | 8.78% |
| COc1ccc(C(=O)OCC[N+]2(C)CCOCC2)cc1.[I-] | 13.6% |
| COc1ccc(/C=C/C(=O)N(Cc2ccccc2)c2ccccn2)cc1OC | -76.6% |
| O=C(CCCn1cnc([N+](=O)[O-])n1)Nc1cccc(O)c1 | 9.95% |
| COc1ccc(C(=O)COC(=O)/C=C/c2ccccc2)cc1 | 6.99% |
| O=C(c1ccco1)N1CCCC(c2nc3c(nnn3Cc3cccc(Cl)c3)c(=O)[nH]2)C1 (stereo not shown) | -54.5% |
| Cc1cc([N+](=O)[O-])nn1CC(=O)Nc1cnc2ccccc2c1 | -81.1% |
| CN(CCOc1ccccc1)C(=O)C1CCN(C(=O)c2ccc(F)cc2)CC1 | -19.9% |
| Cc1ccc(N2CC(C(=O)Nc3nnc(SCCN4CCOCC4)s3)CC2=O)cc1C (stereo not shown) | 20.7% |
| O=C(NCc1ccccn1)c1ccc(=O)oc1 | 1.42% |
| COc1ccccc1N1CCN(C(=O)CSc2nc3ccccc3c(=O)n2CC2CCCO2)CC1 (stereo not shown) | -67.6% |
| Cl.Fc1ccc(CCNCc2cccc(Cl)c2)cc1 | -16.5% |
